VACV mCherry inh: inhibitors of vaccinia virus infection (mCherry reporter signal) | AID 720579 | Vaccinia virus mCherry reporter infection, fluorescence | actives 0.63% (n = 310,000) | Potency, µM (series often up to 36.5 µM), without a hit: at the highest dose activity change, negative = inhibition, most hits filed as inhibitors; calls by dose curve; tested in A549 cells; note: potency is the fitted concentration of half-maximal effect; nearly all actives have a fitted effect of over 35% in size
FMDV inh: foot and mouth disease virus antiviral activity; FMDV antiviral cell-based qHTS; Potency, µM (series often up to 57.9 µM), for the others: at the top dose activity change, negative = inhibition, usual class: inhibitors; actives 1.2% (n = 410,000); AID 1159524; calls by dose curve; tested in HEK293T cells; note: read-out not given here; potency is the fitted concentration of half-maximal effect; nearly all actives have a fitted effect of over 45% in size
Sm TGR block: blocks Schistosoma mansoni thioredoxin glutathione reductase. Q962Y6. purified TGR, DTNB reduction, TNB absorbance 405 nm. Potency, µM (doses to about 114 µM), for the others: at the highest dose activity change, negative = inhibition, hits mostly inhibitors. actives 3% (n = 360,000); note: potency is the fitted concentration of half-maximal effect; nearly all actives have a fitted effect of over 60% in size
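First, TGR (20 nM dispensed) and NADPH were mixed with compound. Second, a 15 min room-temperature incubation followed. Third, further NADPH and then DTNB were added to start the reaction. Finally, TNB absorbance was monitored kinetically.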
HCMV antiviral: inhibitors of human cytomegalovirus. HFF cells, HCMV-luciferase reporter, 72 h; active compounds read low. activity change, negative = inhibition, % at 57.5 µM. actives 4.5% (n = 410,000); in the data active = activity change below about -60%; inconclusive = no clear call, values can overlap the other calls; inactive = above about -39%
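Two-dose cell screen: HFF monolayers treated with compounds and infected with luciferase-expressing HCMV at 1 PFU/cell, 72 h at 37C, then lysed for luciferase measurement.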
HCV inhibitor: HCV inhibition | AID 651820 | Potency, µM (doses to about 41.8 µM), without a hit: top-dose activity change, negative = inhibition, actives largely listed as inhibitors | actives 3.4% (n = 340,000) | Huh7.5.1 HCVcc-Cre infection, luciferase reporter, 44 h; note: potency is the fitted concentration of half-maximal effect
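A cell-based infection assay in which seeded cells (1,000 per well) receive test compound after 4 h, are inoculated with HCVcc-Cre at approximately 0.5 moi, and are incubated 44 h before luminescence detection.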
VACV Venus inh: vaccinia inhibition (Venus reporter). Potency, µM (highest dose often 36.5 µM), inactives show top-dose activity change, negative = inhibition, usual class: inhibitors. actives 0.46% (n = 330,000). Vaccinia virus Venus reporter expression, fluorescence. AID 720580; calls by dose curve; tested in A549 cells; note: potency is the fitted concentration of half-maximal effect; nearly all actives have a fitted effect of over 30% in size
The depositor's hits bear a star; i = inactive; ? = inconclusive; . = not tested or not shown; + = active, no number; ! = repeats disagree; [ ] = another dose, or the depositor's remark. Compounds with a hit are over-represented: about 9.3% of the library has one in this group of screens. Unless noted, calls come from the whole dose curve; as a rule, active = well fitted curve in the direction sought with a large enough effect; inconclusive = small, poorly fitted or top-dose-only effect, or another doubt; inactive = no such curve, though single readings can be large; an effect the other way counts as inactive or inconclusive. % is set by controls: 0 for no effect and ±100 for the full control effect.

SMILES	VACV mCherry inh	FMDV inh	Sm TGR block	HCMV antiviral	HCV inhibitor	VACV Venus inh
COCCCN1C(=O)C(=O)/C(=C(/O)c2ccc(S(=O)(=O)N3CCCCC3)cc2)C1c1ccc(OC)cc1 (stereo unspecified)	.	-13%	-11%	0	13%	.
Cc1ccc(NC(=O)c2ccc3c(=O)n4c(nc3c2)CCCCC4)cc1F	-20%	-10%	1%	16	10µM*	-16%
Cc1ccccc1NC(=O)c1ccno1	i	13%	0%	-38	7%	-5%
CCOc1ccc(S(=O)(=O)n2cnc3cc(C)c(C)cc32)cc1	?	?	8%	-86*	10µM*	?
C/C(N)=C(/C#N)C(=O)COC(=O)c1cc2c(s1)CCC(C)C2 (stereo unspecified)	-19%	55%	-15%	64	-10%	-21%
COc1ccc(-c2nc(CSCC(=O)N3CCN(C)CC3)c(C)o2)cc1OC	.	5%	1%	28	-5%	.
O=C(OCc1ccccc1)N1CCOCCOCCN(C(=O)OCc2ccccc2)CCOCCOCC1	-18%	22µM*	35%	-13	-13%	-15%
COc1ccc(N2CCN(C(=O)CN(C)S(=O)(=O)c3cccs3)CC2)cc1	-5%	-7%	-17%	-100*!	-19%	-16%
O=C(COC(=O)/C=C/c1ccco1)NCc1ccccc1	6%	7%	-1%	1	14%	3%
COc1cc(SC)ccc1C(=O)N1CCN(S(=O)(=O)/C=C/c2ccccc2)CC1	.	?	40µM*	-2	12%	.
Cc1ccc(C2CC(=O)C(C=NCCN3CCN(C(=O)Cc4ccccc4)CC3)=C(O)C2)cc1 (stereo unspecified)	-13%	-29%	22µM*	10	20%	-9%
NCCCn1cnc2ccccc21	.	-6%	35µM*	0	-3%	.
O=C(/C=C/c1cccc(Cl)c1)Nc1ccncc1	.	14%	-30%	-4	-3%	.
CCOC(=O)c1c(C)oc2c1c(C(c1cccnc1)N1CCN(C)CC1)c(O)c1ccccc12 (stereo unspecified)	.	.	0.56µM*	.	11µM*	.
CC(=O)Oc1cccc(Nc2ncnc3ccccc23)c1	.	-8%	6%	36	-20%	.
Fc1ccc(-c2nnc(CSc3nnc4ccccn34)o2)cc1	-8%	58%	-11%	-1	8%	-12%
Cc1cc(C)c2nc(NC(=O)c3ccc4c(=O)n5c(nc4c3)CCCCC5)sc2c1	i	-26%	-8%	-72*	?	-22%
COc1ccc(OC)c(NC(=O)c2cc(-c3cc(C)ccc3O)n[nH]2)c1	10µM*	17%	4%	-2	-33%	11µM*
COc1ccc(-c2cc(C(C)=O)c(C)n2CCC(=O)Nc2ccc(C)c(Cl)c2)cc1	-12%	-20%	6%	+	.	-12%
O=C(CCCn1c(=O)c2cccn2c2cccnc21)NCCc1ccc(Cl)cc1	-12%	-14%	-3%	?	?	-8%
COc1ccc(OC)c(NC(=O)c2ccc(N3C(=O)C4CC=C(C)CC4C3=O)cc2)c1 (stereo unspecified)	.	-17%	-13%	?	-27%	.
O=C(CN1CC(=O)Nc2ccccc21)Nc1ccc(F)c(F)c1	-12%	19%	32µM*	-28	1%	-7%
Cc1ccccc1C(=O)N=c1ccn(-c2nc3ccccc3nc2NS(=O)(=O)c2ccc(F)cc2)cc1	.	1%	-1%	-61*	-21%	.
OC(c1ccccc1)(c1nc(-c2ccc3ccccc3c2)cs1)C(F)(F)F (stereo unspecified)	-15%	3%	.	-83*	.	8%
Cc1ccc(C(=O)N2CCN(c3cc(=O)[nH]nc3-c3ccccc3)CC2)cc1	-21%	-19%	10%	3	0%	-10%
SMILES	VACV mCherry inh	FMDV inh	Sm TGR block	HCMV antiviral	HCV inhibitor	VACV Venus inh
Cc1oc(-c2ccc(C(=O)NCCN(C)C)cc2)nc1CS(=O)(=O)c1ccccc1	-2%	-16%	-2%	-70*	.	-10%
COc1ccccc1NC(=S)NC1CCCC1	.	1%	.	-24	-13%	.
CCOC(=O)c1c(-c2ccccc2)oc2ccc(OCC(O)CN(C)C)cc12 (stereo unspecified)	?	-13%	0%	-37	14µM*	?
Cc1ccc(S(=O)(=O)CCC(=O)Nc2nnc(-c3ccc(F)cc3)o2)cc1	?	1%	-11%	-6	18%	?
Cc1ccc(-n2c(N)c(C(=O)Nc3c(C)n(C)n(-c4ccccc4)c3=O)c3nc4ccccc4nc32)cc1	-27%	-3%	0%	?	11µM*	-9%
N#C[C@H](Cc1ccc(O)cc1)c1ccc(O)cc1	.	-13%	.	.	.	.
Nc1nnc(-c2ccc(Cl)cc2Cl)s1	-7%	60%	-9%	6	7%	3%
Cc1cc(C(=O)N2CCN(c3ccc(F)cc3)CC2)c2c(C)nn(-c3cccc(Cl)c3C)c2n1	-19%	-12%	13%	1	.	-26%
O=C(Nc1ccc(F)cc1)N(Cc1cccs1)Cc1cc2cc3c(cc2[nH]c1=O)OCO3	?	18µM*	-10%	-61*	?	?
OC(c1cccc(Cl)c1)(c1cccc(Cl)c1)C1CN2CCC1CC2 (stereo unspecified)	-3%	-15%	0%	-34	16µM*	-28%
CC(=C/c1ccco1)/C=N/NC(=O)c1nnn(-c2nonc2N)c1CN(C)C	-7%	5%	-15%	-60*	-9%	-8%
Cc1ccc(OCC(O)CN2CCOCC2)c(C)c1 (stereo unspecified)	.	15%	3%	-1	3%	.
CCOC(=O)c1c(-c2ccc(OC)cc2)oc2ccc(OC(=O)N(C)C)cc12	.	?	6%	-21	0.32µM*	.
Cc1ccc(S(=O)(=O)N2CCCc3cc(NS(=O)(=O)c4ccc(F)c(C)c4)ccc32)cc1	?	-40%	5%	-60*	.	?
Nc1nccc(/C=C/c2c(Cl)cccc2Cl)n1	-16%	-2%	21%	-14	?	-20%
COc1cc2nc(NCc3ccc(C)cc3)n3nc(-c4ccccc4)nc3c2cc1OC	-9%	-28%	-5%	5	.	-15%
O=c1c(-c2ccco2)[n+]([O-])c2ccccc2n1OCc1c(F)cccc1F	-13%[7.34 µM]	?	16µM*	35	-2%	-23%[7.34 µM]
CCOc1ccc(N(CC(=O)NCc2ccc(F)cc2)C(=O)c2ccco2)cc1	i	5%	-15%	-3	-5%	-17%
CCNC(=S)NNC(=O)c1cc(-c2cccc(OC)c2)nc2ccccc12	-13%	25%	21%	-9	21%	-3%
COC(=O)C1=C(c2ccc(F)cc2OCc2ccccc2)C[C@@H]2CC[C@H]1N2C(=O)NCc1ccc(C)cc1	-3%	-3%	-1%	-67*	?	?
CN(C)S(=O)(=O)Oc1ccccc1C(=O)Nc1ccc(F)cc1	i	-11%	.	-18	-2%	-16%
